Source: the supplement of paper PMC10849652
Targets with a hit are over-represented here; the source holds about 7,900 in all. About 0.6% of all pairs of compound and target were hits.

Experiments:
Assay in all cases: log2 fold change, soluble protein after heating vs DMSO (PISA); higher = thermal stabilisation; K562 cells, 10 uM, 30 min; active = over 0.2 and 3.5 SD of the protein, either way, in both replicates (recomputed)
[1] = compound: CS(=O)(=O)c1ccc(-c2cnc(N)c(C(=O)Nc3ccccc3)n2)cc1
How it was run: (§1)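 Quantification of soluble protein used TMTpro 16plex LC-MS/MS, with channel sums equalised. Samples were the supernatant after 21,000xg for 90 min of pooled aliquots from K562 cells (2×10^6 cells/mL) treated with 10 μM compound for 30 min, heated for 3 min over 48°C-58°C, and extracted in PBS with 0.5% NP-40 at 4°C. Values, from duplicates, describe thermal stability against control samples on a log2 fold-change scale.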

crizotinib = compound: C[C@@H](Oc1cc(-c2cnn(C3CCNCC3)c2)cnc1N)c1c(Cl)ccc(F)c1Cl [crizotinib]
How it was run: as §1

[2] = compound: C[C@@H]1COCCN1C2=NC(=NC(=C2)C3(CC3)S(=O)(=O)C)C4=C5C=CNC5=CC=C4
How it was run: as §1

[3] = compound: C[C@H](C1=CC=C(C=C1)C(=O)NC2=C3C=CNC3=NC=C2)N
How it was run: as §1

duvelisib = compound: C[C@H](Nc1ncnc2nc[nH]c12)c1cc2cccc(Cl)c2c(=O)n1-c1ccccc1 [duvelisib]
How it was run: as §1

gandotinib = compound: Cc1cc(Nc2cc(CN3CCOCC3)c3nc(C)c(Cc4ccc(Cl)cc4F)n3n2)n[nH]1 [gandotinib]
How it was run: as §1

tozasertib = compound: Cc1cc(Nc2cc(N3CCN(C)CC3)nc(Sc3ccc(NC(=O)C4CC4)cc3)n2)n[nH]1 [tozasertib]
How it was run: as §1

[4] = compound: Cc1cc(SCc2sc(-c3ccc(C(F)(F)F)cc3)nc2C)ccc1OCC(=O)O
How it was run: as §1

doramapimod = compound: Cc1ccc(-n2nc(C(C)(C)C)cc2NC(=O)Nc2ccc(OCCN3CCOCC3)c3ccccc23)cc1 [doramapimod]
How it was run: as §1

ispinesib = compound: Cc1ccc(C(=O)N(CCCN)[C@@H](c2nc3cc(Cl)ccc3c(=O)n2Cc2ccccc2)C(C)C)cc1 [ispinesib]
How it was run: as §1

bafetinib = compound: Cc1ccc(NC(=O)c2ccc(CN3CC[C@H](N(C)C)C3)c(C(F)(F)F)c2)cc1Nc1nccc(-c2cncnc2)n1 [bafetinib]
How it was run: as §1

[5] = compound: Cc1cccc(CC(=O)N2CCc3c2ccc(-c2cn(C)c4ncnc(N)c24)c3F)n1
How it was run: as §1

nilotinib = compound: Cc1cn(-c2cc(NC(=O)c3ccc(C)c(Nc4nccc(-c5cccnc5)n4)c3)cc(C(F)(F)F)c2)cn1 [nilotinib]
How it was run: as §1

[6] = compound: Cc1nc(Nc2n[nH]c3c2CN(C(=O)N[C@H](CN(C)C)c2ccccc2)C3(C)C)c2sccc2n1
How it was run: as §1

dasatinib = compound: Cc1nc(Nc2ncc(C(=O)Nc3c(C)cccc3Cl)s2)cc(N2CCN(CCO)CC2)n1 [dasatinib]
How it was run: as §1

[7] = compound: Cc1ncc(-c2ccnc(Nc3ccc(S(C)(=O)=O)cc3)n2)n1C(C)C
How it was run: as §1

[8] = compound: Cn1cc(-c2ccc3c(c2)CCN3C(=O)Cc2cccc(C(F)(F)F)c2)c2c(N)ncnc21
How it was run: as §1

[9] = compound: Cn1cc(-c2ccc3nnc(C(F)(F)c4ccc5ncccc5c4)n3n2)cn1
How it was run: as §1

tipifarnib = compound: Cn1cncc1[C@@](N)(c1ccc(Cl)cc1)c1ccc2c(c1)c(-c1cccc(Cl)c1)cc(=O)n2C [tipifarnib]
How it was run: as §1

mubritinib = compound: FC(F)(F)c1ccc(/C=C/c2nc(COc3ccc(CCCCn4ccnn4)cc3)co2)cc1 [mubritinib]
How it was run: as §1

Measured: log2 fold change

CELF2 isoform 3 (UniProt O95319)
Chain of UniProt O95319 (O95319 whole entry, looked up): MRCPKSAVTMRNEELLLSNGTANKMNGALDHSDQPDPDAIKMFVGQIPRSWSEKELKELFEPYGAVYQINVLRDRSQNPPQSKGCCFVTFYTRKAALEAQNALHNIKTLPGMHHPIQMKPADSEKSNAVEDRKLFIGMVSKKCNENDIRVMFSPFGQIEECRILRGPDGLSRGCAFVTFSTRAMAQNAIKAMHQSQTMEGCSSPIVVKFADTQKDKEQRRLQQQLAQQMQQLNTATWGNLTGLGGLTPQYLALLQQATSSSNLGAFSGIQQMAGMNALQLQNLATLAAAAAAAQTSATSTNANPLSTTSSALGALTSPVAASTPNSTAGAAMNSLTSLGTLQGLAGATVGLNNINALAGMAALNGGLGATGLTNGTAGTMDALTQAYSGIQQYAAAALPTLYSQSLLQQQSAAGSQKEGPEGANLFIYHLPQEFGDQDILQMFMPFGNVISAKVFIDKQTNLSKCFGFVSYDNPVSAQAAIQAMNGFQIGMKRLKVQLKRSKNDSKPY
inactive: [1] -0.107 | crizotinib 0.098 | [2] 0.006 | [3] -0.038 | duvelisib -0.027 | gandotinib -0.027 | tozasertib -0.054 | [4] 0.102 | doramapimod 0.05 | ispinesib -0.066 | bafetinib 0.014 | [5] -0.005 | nilotinib -0.001 | [6] 0.013 | dasatinib -0.005 | [7] 0.079 | [8] -0.022 | [9] -0.059 | tipifarnib -0.062 | mubritinib -0.006

CSNK1A1 (UniProt P48729)
Chain of UniProt P48729 (P48729 whole entry, looked up): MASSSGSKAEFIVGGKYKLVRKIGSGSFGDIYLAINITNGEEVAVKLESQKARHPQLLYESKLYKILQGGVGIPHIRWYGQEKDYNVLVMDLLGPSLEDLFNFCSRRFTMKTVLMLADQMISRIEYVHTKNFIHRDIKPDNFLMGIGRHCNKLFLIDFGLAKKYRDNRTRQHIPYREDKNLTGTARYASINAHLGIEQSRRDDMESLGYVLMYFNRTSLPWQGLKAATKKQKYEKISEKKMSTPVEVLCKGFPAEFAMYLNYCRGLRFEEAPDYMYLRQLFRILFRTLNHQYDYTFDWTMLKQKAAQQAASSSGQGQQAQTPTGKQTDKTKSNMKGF
inactive: [1] -0.093 | crizotinib -0.115 | [2] -0.114 | [3] -0.073 | duvelisib -0.04 | gandotinib 0.014 | tozasertib -0.034 | [4] 0.017 | doramapimod 0.024 | ispinesib -0.125 | bafetinib -0.044 | [5] -0.156 | nilotinib -0.106 | [6] -0.008 | dasatinib 0.011 | [7] 0.033 | [8] -0.118 | [9] -0.055 | tipifarnib 0.022 | mubritinib -0.086

CDC123 (UniProt O75794)
active: crizotinib -0.246
inactive: [1] -0.001 | [2] 0.074 | [3] -0.032 | duvelisib 0.159 | gandotinib 0.044 | tozasertib -0.049 | [4] 0.115 | doramapimod 0.003 | ispinesib 0.013 | bafetinib 0.015 | [5] -0.013 | nilotinib -0.084 | [6] 0.079 | dasatinib -0.032 | [7] 0.018 | [8] 0.029 | [9] -0.04 | tipifarnib -0.031 | mubritinib -0.006

CCNK isoform 4 (UniProt O75909)
Chain of UniProt O75909 (O75909 whole entry, looked up): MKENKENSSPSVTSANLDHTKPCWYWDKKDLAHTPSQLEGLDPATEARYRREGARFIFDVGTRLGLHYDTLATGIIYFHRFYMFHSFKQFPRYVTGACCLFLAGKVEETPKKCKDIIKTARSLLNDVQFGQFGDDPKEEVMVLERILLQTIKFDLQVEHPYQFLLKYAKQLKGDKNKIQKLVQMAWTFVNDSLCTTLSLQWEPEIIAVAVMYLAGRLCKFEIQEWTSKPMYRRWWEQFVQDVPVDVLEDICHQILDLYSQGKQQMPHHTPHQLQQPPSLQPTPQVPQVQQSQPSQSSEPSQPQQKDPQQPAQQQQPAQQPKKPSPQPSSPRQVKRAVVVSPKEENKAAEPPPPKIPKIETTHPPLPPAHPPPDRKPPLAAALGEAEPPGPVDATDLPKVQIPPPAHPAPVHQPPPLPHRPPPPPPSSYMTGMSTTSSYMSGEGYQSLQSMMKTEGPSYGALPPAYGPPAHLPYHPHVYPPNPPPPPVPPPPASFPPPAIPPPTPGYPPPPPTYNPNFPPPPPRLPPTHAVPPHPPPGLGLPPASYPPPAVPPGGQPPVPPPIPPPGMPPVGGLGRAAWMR
inactive: [1] -0.014 | crizotinib -0.023 | [2] 0.073 | [3] -0.042 | duvelisib -0.06 | tozasertib 0.157 | [4] 0.016 | doramapimod 0.157 | ispinesib 0.03 | bafetinib 0.106 | [5] -0.021 | nilotinib 0.045 | [6] 0.046 | dasatinib -0.013 | [7] -0.025 | [8] -0.118 | [9] -0.069 | tipifarnib 0.096 | mubritinib 0.006
active: gandotinib 0.324

CDK13 (UniProt Q14004)
Chain of UniProt Q14004 (Q14004 whole entry, looked up): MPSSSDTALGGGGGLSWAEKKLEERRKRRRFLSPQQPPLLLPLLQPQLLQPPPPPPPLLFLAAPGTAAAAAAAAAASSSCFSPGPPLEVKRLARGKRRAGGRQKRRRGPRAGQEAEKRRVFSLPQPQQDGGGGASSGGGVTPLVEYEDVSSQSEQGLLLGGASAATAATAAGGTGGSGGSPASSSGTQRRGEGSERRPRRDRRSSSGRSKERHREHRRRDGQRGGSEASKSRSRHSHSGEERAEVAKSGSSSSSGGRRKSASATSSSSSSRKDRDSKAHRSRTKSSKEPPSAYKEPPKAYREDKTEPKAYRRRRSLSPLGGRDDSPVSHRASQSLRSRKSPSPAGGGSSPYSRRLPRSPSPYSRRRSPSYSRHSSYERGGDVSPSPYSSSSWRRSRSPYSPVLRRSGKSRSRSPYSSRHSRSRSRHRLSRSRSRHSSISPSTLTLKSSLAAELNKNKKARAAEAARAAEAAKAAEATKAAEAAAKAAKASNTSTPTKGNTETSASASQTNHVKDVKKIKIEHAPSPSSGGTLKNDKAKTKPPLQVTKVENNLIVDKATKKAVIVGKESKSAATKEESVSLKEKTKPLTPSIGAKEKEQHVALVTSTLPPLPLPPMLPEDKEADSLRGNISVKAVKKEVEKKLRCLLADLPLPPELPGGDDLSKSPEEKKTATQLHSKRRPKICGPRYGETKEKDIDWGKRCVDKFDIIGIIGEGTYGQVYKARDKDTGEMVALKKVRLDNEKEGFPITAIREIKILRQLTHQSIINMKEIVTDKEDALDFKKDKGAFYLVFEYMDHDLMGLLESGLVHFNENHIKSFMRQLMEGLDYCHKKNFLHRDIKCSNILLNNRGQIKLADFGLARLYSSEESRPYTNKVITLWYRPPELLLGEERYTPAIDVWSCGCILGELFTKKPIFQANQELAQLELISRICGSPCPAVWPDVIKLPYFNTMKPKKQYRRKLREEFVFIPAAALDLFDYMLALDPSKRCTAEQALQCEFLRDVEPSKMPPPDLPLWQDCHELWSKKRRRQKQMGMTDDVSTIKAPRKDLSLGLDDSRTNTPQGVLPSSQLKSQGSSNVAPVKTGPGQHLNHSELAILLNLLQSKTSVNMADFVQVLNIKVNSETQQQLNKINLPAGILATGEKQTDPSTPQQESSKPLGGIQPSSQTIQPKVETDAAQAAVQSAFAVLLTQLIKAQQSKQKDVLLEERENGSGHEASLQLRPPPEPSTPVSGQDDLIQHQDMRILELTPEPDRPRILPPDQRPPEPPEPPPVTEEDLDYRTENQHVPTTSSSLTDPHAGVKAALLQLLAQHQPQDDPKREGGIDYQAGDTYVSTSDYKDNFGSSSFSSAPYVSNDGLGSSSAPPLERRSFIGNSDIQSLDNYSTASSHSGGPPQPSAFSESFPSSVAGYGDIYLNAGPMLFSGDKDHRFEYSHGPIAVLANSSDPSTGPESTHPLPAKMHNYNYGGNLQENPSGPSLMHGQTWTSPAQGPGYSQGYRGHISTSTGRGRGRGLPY
inactive: [1] -0.075 | crizotinib -0.124 | [2] -0.036 | [3] 0.095 | duvelisib 0.043 | tozasertib -0.118 | [4] 0.141 | doramapimod -0.006 | ispinesib 0.063 | bafetinib 0.092 | [5] -0.018 | nilotinib -0.024 | [6] -0.149 | dasatinib -0.089 | [7] -0.108 | [8] -0.028 | [9] -0.098 | tipifarnib 0.069 | mubritinib 0.023
active: gandotinib -0.414

CNN2 (UniProt Q99439)
Chain of UniProt Q99439 (Q99439 whole entry, looked up): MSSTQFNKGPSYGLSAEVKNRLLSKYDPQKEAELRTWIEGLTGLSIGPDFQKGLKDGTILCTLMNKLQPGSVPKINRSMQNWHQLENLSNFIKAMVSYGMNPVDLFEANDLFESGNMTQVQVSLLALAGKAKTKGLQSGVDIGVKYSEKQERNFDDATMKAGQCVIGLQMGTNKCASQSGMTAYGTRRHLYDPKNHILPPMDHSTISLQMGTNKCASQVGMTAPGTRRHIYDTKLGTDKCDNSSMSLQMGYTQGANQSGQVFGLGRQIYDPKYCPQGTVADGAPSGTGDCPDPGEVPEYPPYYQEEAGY
inactive: [1] -0.003 | crizotinib -0.058 | [2] 0.058 | [3] -0.005 | duvelisib -0.017 | gandotinib -0.088 | tozasertib 0.092 | [4] 0.012 | doramapimod 0.007 | ispinesib -0.059 | bafetinib -0.001 | [5] 0.052 | nilotinib -0.075 | [6] -0.074 | dasatinib -0.14 | [7] 0.006 | [8] 0.011 | [9] 0.044 | tipifarnib -0.16 | mubritinib 0.051

C4A (UniProt P0C0L4)
inactive: [1] -0.096 | crizotinib 0.065 | [2] 0.088 | [3] 0.056 | duvelisib 0.026 | gandotinib -0.375 | tozasertib -0.056 | [4] 0.008 | doramapimod -0.153 | ispinesib -0.155 | bafetinib -0.316 | [5] -0.018 | nilotinib 0.027 | [6] 0.136 | dasatinib -0.044 | [7] 0.217 | [8] 0.163 | [9] 0.052 | tipifarnib -0.087 | mubritinib -0.193

CPT2 (UniProt P23786)
inactive: crizotinib -0.42 | [2] 0.06 | [3] -0.01 | duvelisib 0.069 | gandotinib 0.119 | tozasertib -0.049 | doramapimod -0.019 | ispinesib -0.306 | bafetinib -0.115 | [5] 0.008 | nilotinib 0.096 | [6] -0.003 | dasatinib 0.217 | [7] 0.047 | [8] 0.268 | [9] 0.265 | tipifarnib -0.076
active: [1] 0.701 | [4] 1.04 | mubritinib 0.763

CAMK2G isoform 6 (UniProt Q13555)
active: [6] 0.642
inactive: [1] -0.02 | crizotinib -0.146 | [2] -0.064 | [3] -0.116 | duvelisib -0.025 | gandotinib -0.041 | tozasertib 0.028 | [4] -0.004 | doramapimod 0.073 | ispinesib 0 | bafetinib 0.064 | [5] -0.148 | nilotinib 0.002 | dasatinib -0.11 | [7] 0.083 | [8] 0.01 | [9] -0.073 | tipifarnib -0.025 | mubritinib -0.008

CCNB1 (UniProt P14635)
inactive: [1] -0.002 | crizotinib -0.021 | [2] -0.044 | [3] -0.024 | duvelisib 0.06 | gandotinib -0.004 | tozasertib -0.042 | [4] -0.025 | doramapimod -0.011 | ispinesib 0.043 | bafetinib -0.018 | [5] 0.009 | nilotinib 0.04 | [6] -0.156 | dasatinib 0.02 | [7] -0.025 | [8] 0.006 | [9] 0.003 | tipifarnib 0.02 | mubritinib 0.08

C19orf53 (UniProt Q9UNZ5)
inactive: [1] -0.125 | crizotinib 0.092 | [2] -0.553 | [3] 0.404 | duvelisib -0.15 | gandotinib 0.316 | tozasertib 0.022 | [4] 0.03 | doramapimod 0.174 | ispinesib -0.13 | bafetinib 0.271 | [5] 0.034 | nilotinib 0.029 | [6] 0.139 | dasatinib 0.222 | [7] 0.023 | [8] -0.207 | [9] -0.083 | tipifarnib 0.165 | mubritinib -0.13

CNTN4 (UniProt Q8IWV2)
Chain of UniProt Q8IWV2 (Q8IWV2 whole entry, looked up): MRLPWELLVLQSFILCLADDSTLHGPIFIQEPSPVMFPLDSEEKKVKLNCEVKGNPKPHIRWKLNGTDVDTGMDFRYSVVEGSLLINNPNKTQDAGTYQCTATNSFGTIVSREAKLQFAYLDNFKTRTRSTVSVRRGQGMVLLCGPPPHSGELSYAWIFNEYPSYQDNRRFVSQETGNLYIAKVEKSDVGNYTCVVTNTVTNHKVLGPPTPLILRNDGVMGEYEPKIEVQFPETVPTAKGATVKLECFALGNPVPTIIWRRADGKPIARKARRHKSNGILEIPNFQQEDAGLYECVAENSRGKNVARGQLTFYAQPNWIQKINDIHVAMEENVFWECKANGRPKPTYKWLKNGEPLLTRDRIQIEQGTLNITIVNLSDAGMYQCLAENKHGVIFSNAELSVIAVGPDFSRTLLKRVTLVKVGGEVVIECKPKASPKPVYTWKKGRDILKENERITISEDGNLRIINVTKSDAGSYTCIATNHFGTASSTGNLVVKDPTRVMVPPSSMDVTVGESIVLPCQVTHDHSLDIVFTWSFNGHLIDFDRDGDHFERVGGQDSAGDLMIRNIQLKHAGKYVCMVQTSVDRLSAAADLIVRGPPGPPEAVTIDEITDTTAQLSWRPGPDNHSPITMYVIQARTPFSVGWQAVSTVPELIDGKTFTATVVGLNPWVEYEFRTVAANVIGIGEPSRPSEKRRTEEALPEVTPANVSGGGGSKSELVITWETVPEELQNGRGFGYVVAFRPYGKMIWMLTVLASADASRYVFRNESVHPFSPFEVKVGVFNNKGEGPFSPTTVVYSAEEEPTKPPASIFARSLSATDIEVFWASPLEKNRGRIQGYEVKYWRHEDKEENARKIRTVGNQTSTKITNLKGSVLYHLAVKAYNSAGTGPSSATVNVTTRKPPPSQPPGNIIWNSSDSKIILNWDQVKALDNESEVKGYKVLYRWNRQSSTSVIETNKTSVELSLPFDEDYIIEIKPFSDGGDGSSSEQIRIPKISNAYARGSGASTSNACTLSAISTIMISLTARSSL
inactive: [1] -0.03 | crizotinib 0.064 | [2] 0.148 | [3] -0.099 | duvelisib 0.102 | gandotinib 0.144 | tozasertib -0.051 | [4] -0.087 | doramapimod -0.095 | ispinesib -0.046 | bafetinib -0.109 | [5] 0.008 | nilotinib 0.06 | [6] 0.01 | dasatinib 0.003 | [7] -0.13 | [8] 0.131 | [9] 0.032 | tipifarnib -0.097 | mubritinib 0.224

CPQ (UniProt Q9Y646)
Chain of UniProt Q9Y646 (Q9Y646 whole entry, looked up): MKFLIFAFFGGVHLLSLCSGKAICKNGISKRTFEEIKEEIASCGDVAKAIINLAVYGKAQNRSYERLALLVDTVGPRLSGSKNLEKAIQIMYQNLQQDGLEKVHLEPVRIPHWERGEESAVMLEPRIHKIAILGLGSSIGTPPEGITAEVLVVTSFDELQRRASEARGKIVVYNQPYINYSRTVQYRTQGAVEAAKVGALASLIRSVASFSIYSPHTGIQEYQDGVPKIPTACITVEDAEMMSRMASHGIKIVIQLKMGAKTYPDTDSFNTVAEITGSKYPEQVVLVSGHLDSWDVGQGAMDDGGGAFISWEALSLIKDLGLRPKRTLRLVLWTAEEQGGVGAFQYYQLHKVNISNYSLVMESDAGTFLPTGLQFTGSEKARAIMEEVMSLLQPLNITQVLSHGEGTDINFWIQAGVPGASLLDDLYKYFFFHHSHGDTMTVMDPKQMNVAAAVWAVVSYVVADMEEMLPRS
inactive: [1] -0.013 | crizotinib -0.023 | [2] -0.001 | [3] 0.049 | duvelisib -0.113 | gandotinib 0.055 | tozasertib 0.004 | [4] -0.058 | doramapimod 0.03 | ispinesib 0.011 | [5] 0 | nilotinib 0.017 | [6] 0.053 | dasatinib 0.069 | [7] -0.046 | [8] 0.012 | [9] -0.025 | tipifarnib 0.031 | mubritinib 0.044
active: bafetinib -0.207

COPS3 (UniProt Q9UNS2)
inactive: [1] 0.018 | crizotinib 0.003 | [2] 0.047 | [3] -0.023 | duvelisib -0.003 | gandotinib -0.087 | tozasertib 0 | [4] -0.006 | doramapimod -0.015 | ispinesib 0.024 | bafetinib -0.05 | [5] -0.027 | nilotinib 0.006 | [6] 0.004 | dasatinib -0.02 | [7] -0.012 | [8] 0.014 | [9] 0.04 | tipifarnib 0.004 | mubritinib 0.023

COX15 (UniProt Q7KZN9)
inactive: [1] -0.008 | crizotinib -0.015 | [2] 0.041 | [3] 0.006 | duvelisib 0.035 | gandotinib -0.07 | tozasertib -0.029 | [4] -0.033 | doramapimod -0.023 | ispinesib -0.016 | bafetinib 0.09 | [5] -0.02 | nilotinib -0.013 | [6] 0.02 | dasatinib 0.078 | [7] -0.034 | [8] 0.008 | [9] -0.023 | tipifarnib 0.046 | mubritinib 0.038

CDC26 (UniProt Q8NHZ8)
Chain of UniProt Q8NHZ8 (Q8NHZ8 whole entry, looked up): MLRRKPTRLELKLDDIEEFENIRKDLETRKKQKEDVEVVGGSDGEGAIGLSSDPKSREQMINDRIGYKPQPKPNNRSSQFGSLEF
inactive: [1] 0.036 | crizotinib 0.153 | [2] 0.016 | [3] 0.212 | duvelisib -0.097 | gandotinib -0.033 | tozasertib 0.096 | [4] -0.021 | doramapimod -0.017 | ispinesib 0.406 | bafetinib -0.034 | [5] 0.162 | nilotinib -0.011 | [6] -0.059 | dasatinib 0.143 | [7] 0.029 | [8] 0.179 | [9] -0.027 | tipifarnib 0.131 | mubritinib -0.028
